Reference: PubChem BioAssay (NCI)
The panel holds about 79,000 compounds, 15% with a hit somewhere; the sample as a whole holds those more often. Values without a mark were called inactive. Active and inactive are the calls of the source. Cut-off read from the data, not from the text of the source: active = growth inhibition above about 70%; inactive = the rest.

Experiments:
[1] = NCI Yeast Anticancer Drug Screen. Data for the rad50 strain (AID 155);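 note: 0% = growth of vehicle-only cultures of the same strain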; conditions: S. cerevisiae rad50 strain growth inhibition, stronger effect = higher value
In short: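 Compounds were tested on a yeast strain with an engineered DNA damage repair alteration; the reported value is growth inhibition normalised to vehicle treatment.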

[2] = NCI Yeast Anticancer Drug Screen. Data for the mec2-1 strain (AID 157); conditions: S. cerevisiae mec2-1 strain, stronger effect = higher value
In short: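 Vehicle-treated cultures served as reference for growth inhibition of compound-exposed mec2-1 yeast.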

[3] = NCI Yeast Anticancer Drug Screen. Data for the sgs1 mgt1 strain (AID 161);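 note: 0% = growth of cultures given vehicle only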; conditions: S. cerevisiae sgs1 mgt1 strain, stronger effect = higher value
In short: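 Test agents were incubated with a DNA-repair-mutant yeast strain. Growth was then read and compared against vehicle-treated controls.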

[4] = NCI Yeast Anticancer Drug Screen. Data for the cln2 rad14 strain (AID 165);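 note: 0% = growth equal to vehicle treated cultures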; conditions: S. cerevisiae cln2 rad14 strain, stronger effect = higher value
In short: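 Each compound was tested on cln2 rad14 yeast. Inhibition of growth was calculated against vehicle-exposed controls.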

[5] = NCI Yeast Anticancer Drug Screen. Data for the bub3 strain (AID 167); conditions: S. cerevisiae bub3 mutant strain, stronger effect = higher value
In short: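 Growth of a checkpoint-deficient yeast mutant is measured after compound exposure. Values represent inhibition relative to vehicle.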

[6] = NCI Yeast Anticancer Drug Screen. Data for the mlh1 rad18 strain (AID 175); conditions: S. cerevisiae mlh1 rad18 strain growth inhibition, stronger effect = higher value
In short: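 Vehicle-treated cultures served as the reference for growth inhibition in a yeast strain carrying DNA damage repair alterations exposed to each compound.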

[7] = at 5.0 µM (retest, dose inferred, filed as 0.5)
[8] = at 50.0 µM (retest, dose inferred, filed as 5.0)

SMILES	growth inhibition [1, 7]	growth inhibition [1, 8]	growth inhibition ([1]; at 50.0 µM)	growth inhibition [2, 7]	growth inhibition [2, 8]	growth inhibition ([2]; at 50.0 µM)	growth inhibition [3, 7]	growth inhibition [3, 8]	growth inhibition ([3]; at 50.0 µM)	growth inhibition [4, 7]	growth inhibition [4, 8]	growth inhibition ([4]; at 50.0 µM)	growth inhibition [5, 7]	growth inhibition [5, 8]	growth inhibition ([5]; at 50.0 µM)	growth inhibition [6, 7]	growth inhibition [6, 8]	growth inhibition ([6]; at 50.0 µM)
OC(c1cc(C23CC4CC(CC(C4)C2)C3)nc2c(Cl)cc(Cl)cc12)C1CCCCN1 (centres undefined)	99% (active)	98% (active)	98.7% (active)	99% (active)	99% (active)	98.8% (active)	99% (active)	99% (active)	68.9%	99% (active)	98% (active)	99.1% (active)	99% (active)	98% (active)	98.5% (active)	99% (active)	98% (active)	98.8% (active)
Oc1ccc2ccccc2c1N=Nc1ccccn1	35%	91% (active)	98.2% (active)	-4%	96% (active)	96.7% (active)	19%	96% (active)	97.3% (active)	10%	94% (active)	92.8% (active)	-26%	92% (active)	96.7% (active)	27%	94% (active)	97.7% (active)
O=C(C[P+](c1ccccc1)(c1ccccc1)c1ccccc1)c1ccccc1	0%	10%	11.8%	9%	14%	23.4%	-7%	11%	22.1%	18%	12%	8%	2%	8%	16.6%	–	–	–
O=C1C(=O)c2cccnc2-c2ncccc21	93% (active)	98% (active)	90.8% (active)	95% (active)	98% (active)	93.6% (active)	95% (active)	99% (active)	93.2% (active)	73% (active)	96% (active)	91% (active)	96% (active)	98% (active)	92.2% (active)	94% (active)	98% (active)	91.5% (active)
OCCOSCCO	5%	-4%	-0.05%	2%	-4%	-14.1%	-8%	-2%	10.2%	6%	2%	15.8%	2%	6%	-6.5%	4%	-4%	-14.1%
Cc1cc2nc(CC(=O)c3ccncc3)c(=O)[nH]c2cc1C	-28%	9%	6.65%	8%	-11%	11.7%	1%	17%	21.6%	-9%	33%	30.1%	-5%	24%	7.45%	–	–	–
O=C(CCl)N(c1ccccc1)c1ccccc1	5%	59%	89.7% (active)	3%	59%	90.2% (active)	1%	54%	91.8% (active)	1%	39%	68.5%	8%	63%	86.5% (active)	2%	73% (active)	92.8% (active)
CCN(CC)c1ccc(/C=C\C(=O)c2ccc(NC(C)=O)cc2)cc1	-22%	-8%	22.8%	-14%	-21%	55.4%	-13%	-2%	52%	-11%	-10%	28.6%	-12%	-4%	76.8% (active)	-21%	-9%	52%
Clc1ccc(Cc2nc3ccccc3s2)cc1	-5%	99% (active)	99.2% (active)	33%	99% (active)	99.5% (active)	47%	99% (active)	99.5% (active)	16%	99% (active)	97.3% (active)	38%	99% (active)	99% (active)	29%	99% (active)	99.3% (active)
CCCCCC/C=C1\CCC(CN2CCCC2)C1=O (centres undefined)	52%	97% (active)	91% (active)	33%	99% (active)	70.7% (active)	59%	96% (active)	90.4% (active)	71% (active)	87% (active)	81.9% (active)	66%	99% (active)	79.5% (active)	78% (active)	98% (active)	89.2% (active)
